The experiment is described as follows: qHTS drug screen for cell cycle checkpoint inhibitors in PARPi-resistant BRCA-mutant ovarian cancer cell lines. (AID 1963452). As to conditions: PEO1/OlaR viability, CellTiter-Glo luminescence, 96 h, stronger effect = lower value. In short, it runs like this: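 PEO1, PEO4 and PEO1/OlaR ovarian cancer cells, 600 per well, exposed 96 h at 37C to a dilution series. Viability read by CellTiter-Glo luminescence, normalized to DMSO and empty wells; activity summarized as Z-AUC.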
(qHTS replaces the single test concentration by a dilution series.)

The mark [1] stands for this setting: measured here: PEO1 parental Z-AUC.

Molecules are shown by their SMILES. Activity calls are given as the source filed them. Calls follow the shape of the full dose curve.

Regarding `CNC(=O)Nc1ccc(-c2nc(N3CC4CCC(C3)O4)c3cnn(C4CCC5(CC4)OCCO5)c3n2)cc1`, the Z-AUC was -0.248 (inactive). For the same compound, under setting [1], the Z-AUC is -0.236. Moreover, the Z-AUC (measured here: PEO4 Z-AUC) was -1.02.
In the same order, the values of `CCOC(=O)C1=C(C)NC(=S)NC1c1cccc(O)c1` (stereo not given) are 1.34 (inactive), 0.343 and 0.61.
With `Cc1ncc(-c2ccnc(Nc3ccc(S(C)(=O)=O)cc3)n2)n1C(C)C`, the Z-AUC is -1.39 (inactive). In addition, the Z-AUC under setting [1] was -0.968. Besides, the Z-AUC (measured here: PEO4 Z-AUC) is -1.44.
For `O=C1CSC(=O)N1C(CCc1ccncc1)COc1ccc(-c2cccc([N+](=O)[O-])c2)cc1` (stereo not given) the same measures were 0.623 (inactive), -0.739 and 0.104.
Regarding `CC1=C(C(=O)Nc2cc3cn[nH]c3cc2F)C(c2ccc(Cl)cc2F)N=C(c2ccnc(Cl)c2)N1` (stereo not given), the Z-AUC is 0.0424 (inactive). Also, the Z-AUC under setting [1] stood at 0.693. Moreover, the Z-AUC (measured here: PEO4 Z-AUC) amounted to 0.963.
Take `CN1C(C(=O)Nc2ccccn2)=C(O)c2sc(Cl)cc2S1(=O)=O`: the Z-AUC was 0.627 (inactive). Besides, the Z-AUC under setting [1] was 0.551. Also, the Z-AUC (measured here: PEO4 Z-AUC) worked out at 0.669.
In the same order, the values of `Cc1cnc(Nc2ccc(N3CCN(C)CC3)cc2)nc1Nc1cccc(S(=O)(=O)NC(C)(C)C)c1` are -0.289 (inactive), -0.236 and -0.304.
For `O=C1NCCc2[nH]c(-c3ccncc3)cc21` the same measures were -1.33 (inactive), -1 and -1.61.
In the same order, the values of `COc1ccc(Nc2nccc(NCCO)n2)cc1` are 1.22 (inactive), 0.748 and 0.763.
Consider `COc1cc2ncnc(Nc3cccc(Br)c3)c2cc1OC`, for which the Z-AUC is 0.281 (inactive). In addition, the Z-AUC under setting [1] is 0.586. Besides, where the note is “measured here: PEO4 Z-AUC”, the Z-AUC was determined as 0.428.
For `C[N+](C)([O-])CCNc1ccc(NCC[N+](C)(C)[O-])c2c1C(=O)c1c(O)ccc(O)c1C2=O` the same measures were 0.909 (inactive), -0.431 and 0.857.
As to `C[C@@H](NCc1cc2ccccc2[nH]1)c1cccc2ccccc12`, the Z-AUC is 0.66 (inactive). Further, the Z-AUC under setting [1] is 0.376. For the same compound, the Z-AUC (measured here: PEO4 Z-AUC) turned out to be 0.0374.
`c1ccc(CNc2nc(NCc3ccccc3)c3ccccc3n2)cc1`: the Z-AUC was 0.198 (inactive). The Z-AUC under setting [1] was -0.502. Moreover, the Z-AUC (measured here: PEO4 Z-AUC) is -0.739.
For `NC1=N[C@H]2[C@H](CS[C@H]2CCCCC(=O)O)N1` the same measures were -0.195 (inactive), 0.0828 and 0.00068.
`COc1cc(CCc2cc(NC(=O)c3ccc(N4C[C@@H](C)N[C@@H](C)C4)cc3)n[nH]2)cc(OC)c1`: the Z-AUC is -1.36 (inactive). Moreover, under setting [1], the Z-AUC was -0.945. In addition, where the note is “measured here: PEO4 Z-AUC”, the Z-AUC is -0.842.
For `Cn1c(Nc2ccc(C(F)(F)F)cc2)nc2cc(Oc3ccnc(-c4ncc(C(F)(F)F)[nH]4)c3)ccc21` the same measures were -0.152 (inactive), -0.11 and -1.19.
In the same order, the values of `CC(C)NC[C@@H](C(=O)N1CCN(c2ncnc3c2[C@H](C)C[C@H]3O)CC1)c1ccc(Cl)cc1` are 1.25 (inactive), 1.5 and 1.13.
In the case of `O=[N+]([O-])c1cn2c(n1)OC[C@@H](OCc1ccc(OC(F)(F)F)cc1)C2`, the Z-AUC was 0.733 (inactive). Besides, the Z-AUC under setting [1] came to 0.61. The Z-AUC (measured here: PEO4 Z-AUC) was found to be 0.849.
In the same order, the values of `CC(O)(C#Cc1ccc2c(c1)N(c1nc(N)ncc1Cl)CC2)c1nccs1` (stereo not given) are -0.29 (inactive), -0.463 and -0.647.
On to `CC(N[C@H]1CCCC[C@H]1NC(=O)c1ccc(Cl)cc1)c1cccc2ccccc12` (stereo not given in full), for which the Z-AUC is 0.148 (inactive). The Z-AUC under setting [1] was found to be 0.0458. For the setting “measured here: PEO4 Z-AUC”, the Z-AUC stood at 0.472.

Values taken from PubChem BioAssay (NCATS).
